# From PMC7862700, “An all-to-all approach to the identification of sequence-specific readers for epigenetic DNA modifications on cytosine”
# Columns and labels:
# Assay in all cases: DAPPL (digital affinity profiling via proximity ligation, sequencing); 10 mM Tris-HCl pH 7.5, 50 mM NaCl, 1 mM DTT, 4% glycerol, room temperature, 30 min; GST-TFs on glutathione beads, 16-mer random dsDNA library, 0.1% formaldehyde crosslink after washing; high values mean tight binding
# FLI1 = molecular target: T1, FLI1 (Homo sapiens, UniProt Q01543 1-452); conditions: protein: recombinant; tags: N-terminal GST; dsDNA, one strand shown
# T1 sequence: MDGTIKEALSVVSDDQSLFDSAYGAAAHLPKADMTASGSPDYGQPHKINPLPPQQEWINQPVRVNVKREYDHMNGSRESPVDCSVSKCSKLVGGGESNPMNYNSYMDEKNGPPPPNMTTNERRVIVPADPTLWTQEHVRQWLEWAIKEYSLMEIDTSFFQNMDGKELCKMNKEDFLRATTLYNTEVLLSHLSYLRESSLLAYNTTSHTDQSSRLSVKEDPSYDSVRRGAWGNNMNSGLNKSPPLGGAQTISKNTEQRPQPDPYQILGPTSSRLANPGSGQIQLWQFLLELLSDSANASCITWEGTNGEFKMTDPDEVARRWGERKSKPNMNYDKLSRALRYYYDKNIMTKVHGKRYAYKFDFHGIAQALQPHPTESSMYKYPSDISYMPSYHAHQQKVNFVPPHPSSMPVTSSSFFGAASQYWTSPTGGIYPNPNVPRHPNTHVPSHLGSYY
# Outline: (§1)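 The binding signal reported is, for every hexamer, its read frequency for a factor over its read frequency for the tag-only sample. Reads came from pools of yeast-expressed, GST-fused human transcription factors on glutathione beads, barcoded with DNA and mixed with that sample, which were incubated with 200 nmole of a random double-stranded 16-mer DNA library in Tris/NaCl/DTT/glycerol buffer at room temperature for 30 min. After washing, the pools were crosslinked with 0.1% formaldehyde, proximity-ligated with BsaI/T4 ligase for 1 h at 37 °C, PCR-amplified and sequenced on an Illumina NextSeq500.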
# ELK1 = molecular target: T2, ELK1 (Homo sapiens, UniProt P19419 1-428); conditions: protein: recombinant; tags: N-terminal GST; dsDNA, one strand shown
# T2 sequence: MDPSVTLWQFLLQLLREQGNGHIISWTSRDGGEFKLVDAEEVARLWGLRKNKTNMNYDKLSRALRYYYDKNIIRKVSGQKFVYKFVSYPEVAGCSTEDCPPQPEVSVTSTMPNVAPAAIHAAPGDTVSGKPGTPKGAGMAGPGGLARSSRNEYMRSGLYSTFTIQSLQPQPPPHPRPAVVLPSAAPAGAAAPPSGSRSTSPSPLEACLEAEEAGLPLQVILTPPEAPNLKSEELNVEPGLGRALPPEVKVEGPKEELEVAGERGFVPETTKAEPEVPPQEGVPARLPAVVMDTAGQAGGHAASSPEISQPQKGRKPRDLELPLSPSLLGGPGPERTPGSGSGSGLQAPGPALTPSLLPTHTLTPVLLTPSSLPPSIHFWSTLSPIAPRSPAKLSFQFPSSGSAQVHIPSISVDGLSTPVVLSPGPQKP
# Outline: as §1
# GABPA = molecular target: T3, GABPA (Homo sapiens, UniProt Q06546 1-454); conditions: protein: recombinant; tags: N-terminal GST; dsDNA, one strand shown
# T3 sequence: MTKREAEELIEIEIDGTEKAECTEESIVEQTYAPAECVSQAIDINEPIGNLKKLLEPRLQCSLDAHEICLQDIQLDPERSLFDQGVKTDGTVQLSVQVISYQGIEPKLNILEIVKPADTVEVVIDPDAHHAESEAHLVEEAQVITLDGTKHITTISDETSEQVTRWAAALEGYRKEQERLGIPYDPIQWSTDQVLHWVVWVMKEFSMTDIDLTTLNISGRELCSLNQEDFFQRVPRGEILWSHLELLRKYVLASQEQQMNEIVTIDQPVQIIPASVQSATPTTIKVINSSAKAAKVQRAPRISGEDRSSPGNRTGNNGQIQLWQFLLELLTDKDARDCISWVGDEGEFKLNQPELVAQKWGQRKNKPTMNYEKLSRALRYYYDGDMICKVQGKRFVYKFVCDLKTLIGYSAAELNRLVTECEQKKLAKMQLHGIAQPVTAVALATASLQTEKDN
# Outline: as §1
# ERG = molecular target: T4, ERG (Homo sapiens, UniProt P11308 1-479); conditions: protein: recombinant; tags: N-terminal GST; dsDNA, one strand shown
# T4 sequence: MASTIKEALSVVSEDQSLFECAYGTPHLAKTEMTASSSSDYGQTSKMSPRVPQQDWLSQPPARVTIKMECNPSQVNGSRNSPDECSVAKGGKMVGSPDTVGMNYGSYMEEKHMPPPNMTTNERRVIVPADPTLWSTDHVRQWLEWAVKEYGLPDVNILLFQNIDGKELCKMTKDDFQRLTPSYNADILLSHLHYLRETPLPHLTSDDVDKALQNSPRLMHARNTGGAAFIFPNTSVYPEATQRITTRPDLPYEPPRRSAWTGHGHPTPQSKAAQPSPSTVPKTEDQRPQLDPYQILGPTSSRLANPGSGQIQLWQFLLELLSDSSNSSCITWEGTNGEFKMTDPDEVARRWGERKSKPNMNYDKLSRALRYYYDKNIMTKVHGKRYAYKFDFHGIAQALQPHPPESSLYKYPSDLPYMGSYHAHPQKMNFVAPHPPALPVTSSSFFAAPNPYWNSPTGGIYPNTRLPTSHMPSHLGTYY
# Outline: as §1
# ELF1 = ELF1 (Homo sapiens, UniProt P32519 1-619); conditions: protein: recombinant; tags: N-terminal GST; dsDNA, one strand shown
# Outline: as §1
# EHF = molecular target: T5, EHF (Homo sapiens, UniProt Q9NZC4 1-300); conditions: protein: recombinant; tags: N-terminal GST; dsDNA, one strand shown
# T5 sequence: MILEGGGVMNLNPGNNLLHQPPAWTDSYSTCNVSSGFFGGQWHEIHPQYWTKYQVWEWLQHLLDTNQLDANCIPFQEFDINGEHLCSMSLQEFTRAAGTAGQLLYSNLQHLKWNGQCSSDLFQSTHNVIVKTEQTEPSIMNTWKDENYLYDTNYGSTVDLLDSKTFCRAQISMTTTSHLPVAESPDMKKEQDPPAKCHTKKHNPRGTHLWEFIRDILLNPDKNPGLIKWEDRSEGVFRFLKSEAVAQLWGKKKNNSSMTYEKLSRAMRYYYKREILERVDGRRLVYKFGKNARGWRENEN
# Outline: as §1
# SPI1 = SPI1 (Homo sapiens, UniProt P17947 1-270); conditions: protein: recombinant; tags: N-terminal GST; dsDNA, one strand shown
# Outline: as §1
# SPIB = SPIB (Homo sapiens, UniProt Q01892 1-262); conditions: protein: recombinant; tags: N-terminal GST; dsDNA, one strand shown
# Outline: as §1
# ELK3 = molecular target: T6, ELK3 (Homo sapiens, UniProt P41970 1-407); conditions: protein: recombinant; tags: N-terminal GST; dsDNA, one strand shown
# T6 sequence: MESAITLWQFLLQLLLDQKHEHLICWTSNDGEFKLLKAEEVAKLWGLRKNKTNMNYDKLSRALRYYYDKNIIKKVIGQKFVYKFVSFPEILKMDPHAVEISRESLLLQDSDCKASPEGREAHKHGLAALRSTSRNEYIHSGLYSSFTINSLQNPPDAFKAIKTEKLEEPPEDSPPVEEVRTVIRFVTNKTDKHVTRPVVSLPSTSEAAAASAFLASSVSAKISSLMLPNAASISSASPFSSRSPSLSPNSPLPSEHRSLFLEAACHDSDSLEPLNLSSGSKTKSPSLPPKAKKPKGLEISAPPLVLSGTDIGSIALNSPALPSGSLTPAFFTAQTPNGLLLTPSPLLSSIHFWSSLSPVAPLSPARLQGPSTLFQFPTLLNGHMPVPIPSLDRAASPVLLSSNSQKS
# Outline: as §1
# FEV = molecular target: T7, FEV (Homo sapiens, UniProt Q99581 1-238); conditions: protein: recombinant; tags: N-terminal GST; dsDNA, one strand shown
# T7 sequence: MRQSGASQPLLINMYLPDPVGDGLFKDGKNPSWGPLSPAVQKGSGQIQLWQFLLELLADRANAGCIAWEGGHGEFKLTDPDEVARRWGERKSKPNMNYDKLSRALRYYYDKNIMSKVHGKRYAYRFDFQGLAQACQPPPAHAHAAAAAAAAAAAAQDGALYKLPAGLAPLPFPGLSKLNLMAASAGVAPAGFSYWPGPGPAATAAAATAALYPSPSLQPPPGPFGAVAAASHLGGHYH
# Outline: as §1
# ETV5 = ETV5 (Homo sapiens, UniProt P41161 1-510); conditions: protein: recombinant; tags: N-terminal GST; dsDNA, one strand shown
# Outline: as §1
# HSF1 = HSF1 (Homo sapiens, UniProt Q00613 1-529); conditions: protein: recombinant; tags: N-terminal GST; chain copies: 3; dsDNA, one strand shown
# Outline: as §1
# ELF4 = ELF4 (Homo sapiens, UniProt Q99607 1-663); conditions: protein: recombinant; tags: N-terminal GST; dsDNA, one strand shown
# Outline: as §1
# ELK4 = molecular target: T8, ELK4 (Homo sapiens, UniProt P28324-2 1-405); conditions: protein: recombinant; tags: N-terminal GST; dsDNA, one strand shown
# T8 sequence: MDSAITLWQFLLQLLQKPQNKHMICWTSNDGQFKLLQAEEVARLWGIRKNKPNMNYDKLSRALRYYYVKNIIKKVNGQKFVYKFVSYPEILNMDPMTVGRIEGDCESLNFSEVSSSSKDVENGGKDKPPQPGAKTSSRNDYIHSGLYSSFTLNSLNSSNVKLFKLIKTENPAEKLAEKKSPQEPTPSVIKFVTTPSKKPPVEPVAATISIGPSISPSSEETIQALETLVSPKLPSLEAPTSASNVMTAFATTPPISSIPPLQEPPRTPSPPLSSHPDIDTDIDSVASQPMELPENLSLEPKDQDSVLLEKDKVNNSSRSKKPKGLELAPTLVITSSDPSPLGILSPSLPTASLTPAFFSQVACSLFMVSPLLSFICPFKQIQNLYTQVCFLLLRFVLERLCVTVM
# Outline: as §1
# ETV2 = molecular target: T9, ETV2 (Homo sapiens, UniProt O00321 1-342); conditions: protein: recombinant; tags: N-terminal GST; dsDNA, one strand shown
# T9 sequence: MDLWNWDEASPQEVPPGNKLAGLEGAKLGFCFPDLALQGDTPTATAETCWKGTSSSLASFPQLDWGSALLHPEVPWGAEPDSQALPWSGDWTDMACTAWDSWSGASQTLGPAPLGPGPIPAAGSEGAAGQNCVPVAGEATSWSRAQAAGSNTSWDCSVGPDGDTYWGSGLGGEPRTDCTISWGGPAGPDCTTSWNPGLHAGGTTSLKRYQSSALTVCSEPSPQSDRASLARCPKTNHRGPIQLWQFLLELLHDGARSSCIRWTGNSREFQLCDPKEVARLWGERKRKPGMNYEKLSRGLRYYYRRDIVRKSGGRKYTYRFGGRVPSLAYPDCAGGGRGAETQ
# Outline: as §1
# ELF3 = molecular target: T10, ELF3 (Homo sapiens, UniProt P78545 1-371); conditions: protein: recombinant; tags: N-terminal GST; dsDNA, one strand shown
# T10 sequence: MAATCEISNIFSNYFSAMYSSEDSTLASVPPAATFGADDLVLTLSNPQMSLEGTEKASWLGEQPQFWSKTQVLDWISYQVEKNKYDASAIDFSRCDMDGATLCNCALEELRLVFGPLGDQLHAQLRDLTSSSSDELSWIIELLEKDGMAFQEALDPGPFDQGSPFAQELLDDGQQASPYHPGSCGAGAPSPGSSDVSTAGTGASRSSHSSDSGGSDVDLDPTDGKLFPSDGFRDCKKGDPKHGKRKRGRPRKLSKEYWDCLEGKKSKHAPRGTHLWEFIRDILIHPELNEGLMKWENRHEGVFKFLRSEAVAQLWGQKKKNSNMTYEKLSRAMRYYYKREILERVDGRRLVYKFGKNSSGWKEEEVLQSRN
# Outline: as §1
# ETV1 = ETV1 (Homo sapiens, UniProt P50549 1-477); conditions: protein: recombinant; tags: N-terminal GST; dsDNA, one strand shown
# Outline: as §1
# Sequence of SPIB (Q01892 whole entry): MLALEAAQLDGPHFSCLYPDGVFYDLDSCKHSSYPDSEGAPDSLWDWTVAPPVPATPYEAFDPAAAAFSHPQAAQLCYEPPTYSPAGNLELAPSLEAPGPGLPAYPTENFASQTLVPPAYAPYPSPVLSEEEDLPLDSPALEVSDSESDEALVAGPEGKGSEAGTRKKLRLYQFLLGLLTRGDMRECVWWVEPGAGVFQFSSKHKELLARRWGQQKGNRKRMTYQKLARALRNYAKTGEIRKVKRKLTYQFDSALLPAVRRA
# Sequence of HSF1 (Q00613 whole entry): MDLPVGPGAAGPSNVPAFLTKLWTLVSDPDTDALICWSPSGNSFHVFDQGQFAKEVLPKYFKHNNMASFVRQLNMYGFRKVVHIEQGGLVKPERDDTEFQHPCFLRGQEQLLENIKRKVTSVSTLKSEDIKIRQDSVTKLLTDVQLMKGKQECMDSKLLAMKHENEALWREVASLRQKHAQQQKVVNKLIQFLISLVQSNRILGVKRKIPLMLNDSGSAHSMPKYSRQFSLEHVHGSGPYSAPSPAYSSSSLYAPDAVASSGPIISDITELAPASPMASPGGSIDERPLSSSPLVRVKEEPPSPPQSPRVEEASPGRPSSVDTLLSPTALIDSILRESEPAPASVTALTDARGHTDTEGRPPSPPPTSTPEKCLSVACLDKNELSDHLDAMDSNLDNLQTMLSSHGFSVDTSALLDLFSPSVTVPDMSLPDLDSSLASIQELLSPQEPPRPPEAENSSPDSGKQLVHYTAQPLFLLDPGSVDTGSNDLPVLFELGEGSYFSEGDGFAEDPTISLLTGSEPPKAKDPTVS
# Sequence of ELF4 (Q99607 whole entry): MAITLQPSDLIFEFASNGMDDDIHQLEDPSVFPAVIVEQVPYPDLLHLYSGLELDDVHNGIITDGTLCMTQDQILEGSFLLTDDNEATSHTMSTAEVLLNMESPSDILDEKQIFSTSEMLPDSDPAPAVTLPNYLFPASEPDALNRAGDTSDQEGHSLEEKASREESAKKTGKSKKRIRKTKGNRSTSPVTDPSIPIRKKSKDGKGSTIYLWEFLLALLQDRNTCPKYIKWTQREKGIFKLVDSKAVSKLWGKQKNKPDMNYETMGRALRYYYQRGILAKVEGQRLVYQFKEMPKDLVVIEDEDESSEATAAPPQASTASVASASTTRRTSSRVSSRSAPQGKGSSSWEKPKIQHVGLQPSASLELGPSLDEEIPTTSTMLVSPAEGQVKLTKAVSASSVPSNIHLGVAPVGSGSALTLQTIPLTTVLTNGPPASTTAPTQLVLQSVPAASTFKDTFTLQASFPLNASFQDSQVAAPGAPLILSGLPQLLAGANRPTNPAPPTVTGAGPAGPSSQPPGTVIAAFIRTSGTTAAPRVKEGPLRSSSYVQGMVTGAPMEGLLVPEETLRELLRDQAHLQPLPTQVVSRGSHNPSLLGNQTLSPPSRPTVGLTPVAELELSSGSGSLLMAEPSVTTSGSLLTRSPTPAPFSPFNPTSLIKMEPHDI
# Sequence of ELF1 (P32519 whole entry): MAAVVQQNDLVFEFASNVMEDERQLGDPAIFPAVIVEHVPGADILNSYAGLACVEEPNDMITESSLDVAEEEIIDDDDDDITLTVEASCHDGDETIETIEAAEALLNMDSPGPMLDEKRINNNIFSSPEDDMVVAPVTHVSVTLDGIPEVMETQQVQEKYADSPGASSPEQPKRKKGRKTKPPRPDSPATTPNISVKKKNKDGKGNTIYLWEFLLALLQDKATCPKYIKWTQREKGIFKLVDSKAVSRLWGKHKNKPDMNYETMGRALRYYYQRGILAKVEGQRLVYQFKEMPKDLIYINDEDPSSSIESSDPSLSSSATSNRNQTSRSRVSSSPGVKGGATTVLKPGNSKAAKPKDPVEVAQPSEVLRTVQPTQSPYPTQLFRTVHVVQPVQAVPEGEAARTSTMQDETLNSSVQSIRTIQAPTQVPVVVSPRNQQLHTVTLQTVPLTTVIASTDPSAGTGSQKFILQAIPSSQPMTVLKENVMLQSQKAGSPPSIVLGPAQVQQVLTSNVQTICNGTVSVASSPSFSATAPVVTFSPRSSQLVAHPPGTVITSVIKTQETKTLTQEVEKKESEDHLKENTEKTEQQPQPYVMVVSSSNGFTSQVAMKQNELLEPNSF
# Sequence of ETV5 (P41161 whole entry): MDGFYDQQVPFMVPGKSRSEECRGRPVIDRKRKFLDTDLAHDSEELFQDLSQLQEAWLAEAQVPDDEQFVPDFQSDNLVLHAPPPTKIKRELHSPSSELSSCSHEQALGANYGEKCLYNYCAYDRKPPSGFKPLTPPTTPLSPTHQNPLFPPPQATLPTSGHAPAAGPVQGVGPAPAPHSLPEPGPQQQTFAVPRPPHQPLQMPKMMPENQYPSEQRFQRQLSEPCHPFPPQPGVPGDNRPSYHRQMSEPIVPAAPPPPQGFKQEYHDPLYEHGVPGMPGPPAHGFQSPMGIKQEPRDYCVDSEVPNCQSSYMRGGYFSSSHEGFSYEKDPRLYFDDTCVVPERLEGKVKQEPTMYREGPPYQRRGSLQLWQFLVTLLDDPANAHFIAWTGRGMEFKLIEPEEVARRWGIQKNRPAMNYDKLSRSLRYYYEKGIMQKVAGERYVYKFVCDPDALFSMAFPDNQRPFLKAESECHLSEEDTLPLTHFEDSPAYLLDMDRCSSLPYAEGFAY
# Sequence of ETV1 (P50549 whole entry): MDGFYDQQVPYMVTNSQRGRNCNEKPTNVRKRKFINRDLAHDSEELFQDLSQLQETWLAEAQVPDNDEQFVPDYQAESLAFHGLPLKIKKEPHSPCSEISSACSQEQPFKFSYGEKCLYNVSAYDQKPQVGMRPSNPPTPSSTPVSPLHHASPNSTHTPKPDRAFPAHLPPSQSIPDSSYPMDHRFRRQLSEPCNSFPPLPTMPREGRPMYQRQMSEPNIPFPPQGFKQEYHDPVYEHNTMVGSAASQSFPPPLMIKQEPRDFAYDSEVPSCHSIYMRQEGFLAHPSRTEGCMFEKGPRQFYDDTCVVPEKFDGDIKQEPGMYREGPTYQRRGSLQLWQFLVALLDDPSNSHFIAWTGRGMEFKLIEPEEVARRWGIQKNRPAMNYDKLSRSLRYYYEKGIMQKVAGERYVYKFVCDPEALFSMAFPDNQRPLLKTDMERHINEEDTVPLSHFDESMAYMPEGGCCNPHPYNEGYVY
sequence,measurement,setting,value
ACGCCC,binding signal,FLI1,"1.22 fold enrichment (6-mer frequency, TF over GST control)"
same,binding signal,ELK1,"1.21 fold enrichment (6-mer frequency, TF over GST control)"
same,binding signal,GABPA,"1.25 fold enrichment (6-mer frequency, TF over GST control)"
same,binding signal,ERG,"1.11 fold enrichment (6-mer frequency, TF over GST control)"
same,binding signal,ELF1,"1.21 fold enrichment (6-mer frequency, TF over GST control)"
same,binding signal,EHF,"1.18 fold enrichment (6-mer frequency, TF over GST control)"
same,binding signal,SPI1,"1.11 fold enrichment (6-mer frequency, TF over GST control)"
same,binding signal,SPIB,"1.14 fold enrichment (6-mer frequency, TF over GST control)"
same,binding signal,ELK3,"1.11 fold enrichment (6-mer frequency, TF over GST control)"
same,binding signal,FEV,"1.12 fold enrichment (6-mer frequency, TF over GST control)"
same,binding signal,ETV5,"1.16 fold enrichment (6-mer frequency, TF over GST control)"
same,binding signal,HSF1,"1 fold enrichment (6-mer frequency, TF over GST control)"
same,binding signal,ELF4,"1.2 fold enrichment (6-mer frequency, TF over GST control)"
same,binding signal,ELK4,"1.18 fold enrichment (6-mer frequency, TF over GST control)"
same,binding signal,ETV2,"1.05 fold enrichment (6-mer frequency, TF over GST control)"
same,binding signal,ELF3,"1.06 fold enrichment (6-mer frequency, TF over GST control)"
same,binding signal,ETV1,"1.16 fold enrichment (6-mer frequency, TF over GST control)"
